Experimental data from the supplement of paper PMC6555819.

Experiments:
Assay in all cases: PBM binding z-score (relative to random genomic background probes); higher = stronger binding; sequences stand for … in GC…GCGATTGACAGCGTAGAATGAAGG
[1] = test system: FXR:RXRa (NR concentration 270 nM, RXRa partner concentration 90 nM)
Method in brief: (§1)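 Probes were double-stranded and carried 34-nt variable regions with direct-repeat seeds, single-nucleotide variants, half-site ablations and random human genomic background sequences, printed on custom Agilent 4×180K protein-binding microarrays. Arrays were incubated 1 h with ligand-free nuclear receptor dimers in PBS pH 7.4, 2% milk, 0.02% Triton X-100, 1 mM DTT, 0.2 mg/mL BSA and 0.4 mg/ml salmon testes DNA. Antibodies against each partner (one per run) detected binding, and scanned fluorescence was regression-normalized. Binding z-scores use the random background probes as reference.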

[2] = test system: LXRa:RXRa (NR concentration 270 nM, RXRa partner concentration 90 nM)
Method in brief: as §1

[3] = test system: LXRa homodimer (NR concentration 270 nM)
Method in brief: as §1

[4] = test system: LXRb:RXRa (NR concentration 270 nM, RXRa partner concentration 90 nM)
Method in brief: as §1

[5] = test system: LXRb homodimer (NR concentration 270 nM)
Method in brief: as §1

[6] = test system: PPARa:RXRa (NR concentration 270 nM, RXRa partner concentration 90 nM)
Method in brief: as §1

[7] = test system: PPARg:RXRa (NR concentration 180 nM, RXRa partner concentration 90 nM)
Method in brief: as §1

[8] = test system: PPARg:RXRa 270nM:90nM, anti-RXR (NR concentration 270 nM, RXRa partner concentration 90 nM)
Method in brief: as §1

[9] = test system: PPARg:RXRa 30nM:10nM, anti-RXR (NR concentration 30 nM, RXRa partner concentration 10 nM)
Method in brief: as §1

[10] = test system: PPARg:RXRa 90nM:30nM, anti-RXR (NR concentration 90 nM, RXRa partner concentration 30 nM)
Method in brief: as §1

[11] = test system: PPARg:RXRa DBDmut IVT, anti-RXR (DBD mutation: RXRa K156A/R161A, NR concentration 270 nM, RXRa partner concentration 90 nM)
Method in brief: as §1

[12] = test system: PPARg:RXRa IVT, anti-PPARg (NR concentration 270 nM, RXRa partner concentration 90 nM)
Method in brief: as §1

[13] = test system: PPARg DBDmut:RXRa IVT, anti-PPARg (DBD mutation: PPARg1 K132A/R137A, NR concentration 270 nM, RXRa partner concentration 90 nM)
Method in brief: as §1

[14] = test system: PPARg DBDmut IVT, anti-PPARg (DBD mutation: PPARg1 K132A/R137A, NR concentration 270 nM)
Method in brief: as §1

[15] = test system: PPARg homodimer (NR concentration 180 nM)
Method in brief: as §1

[16] = test system: PXR:RXRa (NR concentration 270 nM, RXRa partner concentration 90 nM)
Method in brief: as §1

[17] = test system: PXR homodimer (NR concentration 270 nM)
Method in brief: as §1

[18] = test system: RARa:RXR (NR concentration 270 nM, RXRa partner concentration 90 nM)
Method in brief: as §1

[19] = test system: RARa homodimer (NR concentration 270 nM)
Method in brief: as §1

[20] = test system: RARb:RXRa (NR concentration 270 nM, RXRa partner concentration 90 nM)
Method in brief: as §1

Sequence	PBM binding z-score [1]	PBM binding z-score [2]	PBM binding z-score [3]	PBM binding z-score [4]	PBM binding z-score [5]	PBM binding z-score [6]	PBM binding z-score [7]	PBM binding z-score [8]	PBM binding z-score [9]	PBM binding z-score [10]	PBM binding z-score [11]	PBM binding z-score [12]	PBM binding z-score [13]	PBM binding z-score [14]	PBM binding z-score [15]	PBM binding z-score [16]	PBM binding z-score [17]	PBM binding z-score [18]	PBM binding z-score [19]	PBM binding z-score [20]
AGAATGAGGTTACCAAAGATAAGGGAAACGCTTG	1.56	1.65	-0.398	1.2	-0.13	3.46	2.87	2.43	0.9	1.9	3.63	3.34	0.848	0.91	1.01	0.851	0.109	1.68	0.445	1.73
CGTCCAAGTTCAAAGGTCAGTGAAGAGATGACGG	6.81	5.86	2.94	4.98	1.4	5.95	6.58	6.54	4.28	6.22	0.396	2.79	0.887	0.712	4.76	6.79	4.04	7.83	2.04	5.11
GGAACGAGGGCAAGCTGATAGCAGAGTTTGATGG	0.351	0.065	-0.473	0.0396	-1.04	1.37	0.979	0.733	-0.285	0.3	3.83	2.53	-0.705	-0.924	-0.391	0.149	0.429	-0.0859	-0.744	2.46
AATACAGGGTCTCTAGGCCAGAGTAGGTACGAAT	-0.207	-0.38	-0.356	-0.392	-0.462	-0.078	0.645	0.0123	-0.245	-0.282	0.633	1.69	-0.23	-0.134	0.115	-0.522	-0.459	-0.47	-0.399	0.389
TGTCAAAGTCCAAAGGTAACGTAAGTATCCACAC	-0.0292	0.605	-0.413	0.55	-0.353	1.61	2.27	2.93	1.07	2.43	-0.118	1.79	0.417	1.16	0.272	0.511	-0.0654	0.938	0.285	1.93
TCTGCTAGGCCAACGATGGTCAGCTAATCTGCTA	-1.19	-0.741	-1.19	-1.05	-1.1	-0.375	-0.327	0.663	1.12	0.978	1.09	0.619	-0.0832	-1.02	-1.45	-0.538	-1.31	-0.793	-1.04	0.786
CCTCTTAGTTGACCATAAGGGCAACCGAAGCTCG	0.875	0.419	0.345	0.647	0.541	0.868	0.219	0.342	-0.34	0.305	0.417	0.373	0.452	-0.136	1.43	0.861	0.453	1.04	0.928	1.7
GCTAGCAGGCCATTTGCGTCACTCAATGACGGGC	-0.489	-0.808	-0.589	-1.15	-0.965	-0.622	0.189	-0.578	-0.911	-0.185	1.06	-0.0589	-0.895	-0.638	-1.08	-0.562	-0.856	-0.774	-1.25	-0.167
CGTCCAAGGTCAGCAGGTCAGTTAAAGCGACGTG	6.18	4.17	0.53	3.54	-0.0511	4.97	4.14	4.73	1.44	3.28	3.4	3.71	-0.851	-0.676	3.29	3.76	0.476	4.7	1.05	5.53
ATCTCTAGCTAAAGATAGTTCAGTGAATGCAAAT	-0.338	-0.141	0.164	0.199	0.452	0.345	0.318	-0.271	-0.0381	-0.201	-0.205	-0.237	1	0.169	0.538	0.463	0.542	0.855	0.543	0.329
TCTTGTAGATCAAGTAGGTTAAGAAAGCCTGAGT	0.567	0.521	0.138	0.441	-0.306	1.17	-0.25	1.46	2.57	2.04	2.13	2.44	0.611	0.864	0.365	0.513	0.364	0.645	0.0237	0.154
GTTATTAGTTGAAAGGGCAACCGAATGATTCTCG	1.4	1.73	1.19	1.56	1.28	3.14	3.9	5.52	3.84	5.47	1.31	1.82	1.34	1.6	3.38	1.26	1.4	1.87	3.11	2.55
TCGAGTAGGTTACCAATCGGGCATTCAGCTTTCT	-0.222	0.961	-0.836	-0.125	-1.27	0.717	-0.0284	1.08	1.26	1.27	3.13	2.4	-0.0689	-0.723	-0.473	-0.159	-0.753	-0.172	-0.843	0.778
GCTAGTTGGTCAGTAGAAGGTCACACACCGGTCG	1.88	2.35	2.32	2.24	0.231	2.69	1.13	2.23	0.306	1.54	1.12	2.07	-0.208	0.144	2.88	3.18	1.11	3.73	0.845	3.19
TCTTGTAGATCAAGCAGGTTAAGAATGCCTGAGT	0.16	0.304	-0.202	0.114	-0.543	0.658	-0.22	1.1	2.61	1.83	1.49	0.313	-0.142	0.577	-0.335	0.291	-0.153	0.248	-0.193	0.0521
CCTACTGGGCCATCAGGTCATTCATATCAACGTT	1.41	1.28	1.89	1.61	-0.0742	2.72	2.7	3.47	1.16	2.86	4.57	4.74	0.597	0.12	1.48	1.73	1.07	1.96	0.469	2.01
AGAATGAGGTTATTAAGATCATGGAATTGCGGTC	1.63	1.62	0.0389	1.29	-0.00587	2.75	1.91	2.37	0.464	1.49	3.59	3.1	0.789	1.06	0.459	1.53	1.15	1.53	0.293	1.36
CCTACTGGACCACGAAAGGTCATTGATTCAGTGA	3.93	5	5.74	4.47	1.54	4.5	2.84	3.67	1.47	2.9	3.39	3.26	0.692	0.507	3.78	5.28	2.09	5.61	2.84	4.02
CCTGCTAGGTCAATGGTCAGCTTAAGCAGCTCGC	3.08	2.28	-0.0012	1.51	-0.1	3.13	4.41	5.21	2.37	4.79	4.75	4.06	-0.513	-0.387	1.92	1.05	-0.588	1.88	-0.443	3.84
AATACAGGGTCACTAGTCCAGAGTAGGTACGAAT	5.5	4.68	0.946	3.94	1.32	5.09	5.61	5.17	1.77	3.89	3.25	4.67	0.95	0.987	1.66	2.97	0.58	3.7	1.03	3.99
GCTGCTAGGTCACGTTGGTCAGCTAACGGGTACG	3.59	2.38	0.0398	1.73	-0.378	3.5	3.91	3.87	1.1	2.79	5.22	4.99	0.1	-0.257	1.72	1.74	-0.356	2.81	-0.306	4.18
TCAGACAGGTGAAGGTAAATCAGGTACGCAGTCG	1.69	1.37	0.109	1.11	0.081	1.6	0.829	2.39	4.45	3.31	2.98	1.27	-0.386	0.474	1.11	0.994	0.51	1.26	0.658	1.4
GCTATTAGTTGAAAGGTCAACCGAATGATTCTCG	5.42	6.07	4.71	5.26	1.55	5.77	7.71	6.96	6.56	7.52	1.5	3.85	0.539	0.804	3.47	5.54	1.29	6.55	1.86	4.97
CCTAGTTGCTCAGGAGGTCACACACCGGATATGA	3.45	3.66	2.47	3.74	0.953	4.23	1.96	2.65	0.83	1.79	0.887	2.47	0.559	1.01	3.26	4.39	1.59	4.49	2.6	3.64
GATACAGGGACAAGGCCAGAGTACGCGTATTGAT	-0.342	-0.63	-0.318	-0.797	-0.748	-0.534	0.946	0.318	0.00447	-0.175	0.111	0.0816	-0.754	-0.819	0.187	-0.396	0.236	-0.445	-0.566	0.943
TCATATAGGTAATACAGGTCAAAGTCGGCATCTA	3.34	5.45	7.33	4.42	1.69	4.33	3.55	4.08	4.34	4.27	4.69	4.55	2.09	2.09	2.8	3.34	1.5	3.94	2.09	2.49
ATATGTAGGTTTGCTGGGGTCATTCAGACTAGGC	3.58	3.85	1.58	4.47	1.4	4.53	2.69	3.1	0.969	2.19	3.16	3.12	1.39	1.41	1.83	5.71	7.95	4.72	1	2.53
ACTCGGCGGACAAAGGTCAGAGCTACGCCAGTGA	3.34	3.79	1.32	2.86	-0.304	4.34	4.89	5.97	3.53	5.74	0.148	2.33	-0.012	-0.434	1.79	3.41	0.0332	4.18	0.924	4.22
